From PubChem BioAssay AID686978 (National Center for Advancing Translational Sciences (NCATS), 2013) come the findings set out here.

Values joined by “and” are separate entries in the source; they are usually repeats but may differ in a detail not shown here. Identical values can stand only once. In all, about 420,000 compounds went through this assay and about 64,000 (15%) were called active. About 27% were inconclusive and are not listed. The list is a sample of the results. Entries that show only a call come without a potency. Unmarked numbers belong to inactive results. The call rests on the fitted dose curve; in most records, active means well fitted inhibition curve with a large enough effect; inconclusive means small, poorly fitted or top-dose-only effect; inactive means flat fitted curve, though single readings scatter.
Potency means the concentration at half of the fitted maximal effect.

The test is described as follows: qHTS for Inhibitors of human tyrosyl-DNA phosphodiesterase 1 (TDP1): qHTS in cells in absence of CPT. Further: nearly all actives have a fitted effect of over 55% in size. Conditions: DT40 Tdp1-/- hTDP1 cells, no CPT, ATP luminescence, 48 h; activity change, negative = growth inhibition: at 46.2 µM (top of the series). In a few lines:
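Seeded 400 DT40-hTDP1 cells/well (vehicle DMSO, no 20 nM CPT); pinned compounds; ≥48 hr at 37 °C; CellTiter-Glo luminescence as viability measure.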
Take `COC(=O)c1ccccc1NC(=O)CN(Cc1ccccc1)S(C)(=O)=O`: the Potency result is “inactive”. On to `COc1cccc(CNC(=O)c2nnn(CC(=O)Nc3cc(Cl)ccc3C)c2N)c1`, for which the Potency entry is “inactive”. The same measure, in the same setting: in the case of `O=C(Cc1ccc([N+](=O)[O-])cc1)NCCc1ccc2c(c1)OCO2` it was “inactive”.

`Cn1cccc1/C=N/NC(=O)c1ccc(OC(F)(F)C(F)F)cc1`: the Potency entry was “inactive”. The same measure, in the same setting: in the case of `Cc1cc(=O)oc2cc(OCC(=O)N3CCN(c4ccc(F)cc4)CC3)c(Cl)cc12` it was “inactive”; in that of `O=C(Cc1ccc(S(=O)(=O)N2CCOCC2)s1)Nc1ccc(Br)c(C(F)(F)F)c1`, 25.9 µM (active); in that of `Cn1c2ccccc2c(=O)c2c(O)cccc21`, “inactive”.

On to `O=C1C2C3C=CC(C3)C2C(=O)N1c1ncc([N+](=O)[O-])s1` (stereo unspecified), for which the Potency result was “inactive”.

Consider `O=C(NC1CCN(Cc2ccccc2)CC1)c1c(F)cccc1F`, for which the Potency result is “inactive”. Still for that read-out and setting: in the case of `CC(C)CN(C(=O)CSc1ncnc2sccc12)C1CCS(=O)(=O)C1` (stereo unspecified) it was “inactive”; in that of `CN(C)S(=O)(=O)c1cccc(C(=O)OCC(=O)N2CCCC2=O)c1`, “inactive”. Still for that read-out and setting: with `O=C(CN1C(=O)NC2(CCCC2)C1=O)Nc1cc(C(F)(F)F)ccc1N1CCOCC1` the entry was “inactive”. On the same count and under the same terms, in the case of `CCCS(=O)(=O)NC(=O)C1(C)CCCN(C(=O)c2cc(C)on2)C1` (stereo unspecified) it was “inactive”.

Take `CCc1ccnc(NS(=O)(=O)c2ccc3c(c2)OCCO3)c1`: the Potency entry was “inactive”. Regarding `CCOc1ccc(S(=O)(=O)Nc2nccs2)cc1`, the Potency result was “inactive”. Same read-out and setting: with `CCC1=NN2C(=N)/C(=C/c3cc(C)n(-c4ccccc4)c3C)C(=O)N=C2S1` the entry was “inactive”; with `O=C(CC12CC3CC(CC(C3)C1)C2)NCc1ccco1`, “inactive”; with `Cc1cc(=O)oc2c(C(=O)c3ccccc3)c(OCC(N)=O)ccc12`, “inactive”. For `Cc1ccc(N(CC(=O)Nc2cc(C)cc(C)c2)S(=O)(=O)c2cccc3nonc23)cc1`, the Potency entry was “inactive”. With `Brc1cnc(N2CCCC2)nc1N1CCCCC1`, the Potency result is “inactive”.

Turning to `O=C1CCCC(O)=C1N=Nc1ccc(S(=O)(=O)N2CCOCC2)cc1`, the Potency result is “inactive”. With `CC(=O)NC(Cc1c[nH]c2ccccc12)C(=O)O` (stereo unspecified), the Potency entry was “inactive”. The same measure, in the same setting: in the case of `CC(C)NC(=O)NNc1c(Cl)cncc1Cl` it was “inactive”; in that of `Cc1c(CC(=O)NCCCCCC(=O)O)c(=O)oc2cc3occ(-c4ccccc4)c3cc12`, “inactive”. As to `CC/C(O)=N\S(=O)(=O)c1ccc(N=NN(C)C)cc1`, the Potency entry was “inactive”. On the same count and under the same terms, with `COc1ccc(CC(NC(C)=O)C(=O)NC2CCN(C(=O)c3ccc(OC)c(OC)c3)CC2)cc1OC` (stereo unspecified) the entry was “inactive”; with `CC1(C(=O)NCc2ccccc2)CSCC(=O)N1CCCn1ccnc1` (stereo unspecified), “inactive”; with `O=C(C1CCCN(S(=O)(=O)c2ccccc2)C1)N1CCN(c2ccc(F)cc2)CC1` (stereo unspecified), 11.6 µM (active).

On to `CCCC(=O)N1CCc2[nH]c3ccccc3c2C1`, for which the Potency result was “inactive”. The same measure, in the same setting: in the case of `COc1ccc(C(=O)NNC(=S)NC(=O)c2ccccc2)cc1` it was 16.4 µM (active); in that of `Oc1ccc(-n2nnnc2SCc2c(F)cccc2Cl)cc1`, “inactive”. Turning to `O=C1CC(c2ccccc2)C(c2ccccc2)=NN1` (stereo unspecified), the Potency entry is “inactive”. Same read-out and setting: with `Cc1ccc(C(=O)NC(=S)Nc2ccccc2C)cc1` the entry was “inactive”. Consider `COc1ccc(-c2csc3ncnc(Oc4ccc5c(C)cc(=O)oc5c4)c23)cc1`, for which the Potency entry is “inactive”. Still for that read-out and setting: in the case of `Cc1cc(NC(=O)CN2CCC(O)(c3cccc(F)c3)CC2)no1` it was “inactive”. The same measure, in the same setting: in the case of `O=C(NN1C(=O)C2C(C1=O)C1C=CC2C12CC2)c1ccccc1Cl` (stereo unspecified) it was “inactive”; in that of `COc1ccc(Nc2ncc(C(=O)N3CCN(c4ccccc4OC)CC3)c3ccccc23)cc1`, 25.9 µM (active) and 5.8 µM (active); in that of `Cc1ccccc1CSc1nc(-c2ccccc2)nc2c1Cc1c(CO)cnc(C)c1O2`, “inactive”. In the case of `COC(=O)c1sc2[nH]c(=S)n(N)c(=O)c2c1C`, the Potency result was “inactive”. The same measure, in the same setting: in the case of `Cc1onc(-c2ccccc2)c1-c1nnc(COC(=O)c2ccc(N(C)C)cc2)o1` it was 20.6 µM (active); in that of `CC(C)(C)OC(=O)N1CCC(c2c(C(=O)N3CCN(c4cccc(Cl)c4)CC3)cnn2-c2cccc(Cl)c2)CC1`, 9.2 µM (active); in that of `O=c1cc(CO)oc(C(Nc2cccc(C(F)(F)F)c2)c2ccccn2)c1O` (stereo unspecified), “inactive”. Still for that read-out and setting: with `CC(=O)Nc1ccc(Nc2c3ccccc3nc3ccccc23)cc1` the figure was 0.0082 µM (active); with `CCCCn1c(SCC(=O)N2CCOCC2)nc2c1c(=O)n(C)c(=O)n2C`, “inactive”.

On to `O=C1CC(Sc2ncn[nH]2)C(=O)N1c1ccccc1` (stereo unspecified), for which the Potency is 11.6 µM (active).

Consider `CCCS(=O)(=O)c1ncc(Cl)c(C(=O)Nc2scc(-c3ccccc3)c2C(=O)OCC)n1`, for which the Potency was 3.66 µM (active). Still for that read-out and setting: with `COc1ccccc1-c1nn(Cc2ccccc2)cc1C(=O)N1CCN(c2ncccn2)CC1` the figure was 16.4 µM (active); with `CC1CCCN(c2csc3ccc(F)cc3c2=O)C1` (stereo unspecified), “inactive”. With `CC(=O)NC(=S)Nc1ccc(NC(=S)NC(=O)c2ccc([N+](=O)[O-])cc2)cc1`, the Potency result was “inactive”. For the molecule `O=C(CNS(=O)(=O)c1ccc2ccccc2c1)Nc1ccc(F)c(F)c1F`, the Potency entry is “inactive”. The same measure, in the same setting: in the case of `CC(=O)c1c(N)n(C)c(=O)n(C)c1=O` it was “inactive”; in that of `O=C(CSc1nnc(SCc2ccc(F)cc2)s1)Nc1ccc(C(=O)O)cc1`, “inactive”; in that of `Cc1nn(CCCC(=O)NCc2ccccc2Cl)c(=O)c2nccn12`, “inactive”. On the same count and under the same terms, in the case of `CCOc1ccc(CN2CCN(CCCc3ccccc3)C(CCO)C2)cc1` (stereo unspecified) it was 20.6 µM (active). The same measure, in the same setting: in the case of `COc1ccccc1NC(=O)C1CCCN1S(=O)(=O)c1ccc(Cl)cc1` (stereo unspecified) it was 16.4 µM (active); in that of `CCOCCc1c(O)nc(SCC(=O)NCc2ccco2)[nH]c1=O`, “inactive”; in that of `CCOC(=O)CCCN1CC(O)=C(c2nc3ccccc3s2)C1=N`, “inactive”.

Regarding `CCOC(=O)C1=NNC2(c3ccc(Cl)cc3)C(=O)N(c3cc(C)cc(C)c3)C(=O)C12` (stereo unspecified), the Potency entry is “inactive”. Same read-out and setting: in the case of `CC(C)Cn1cnc2c1c(=O)n(CC(=O)NN)c(=O)n2Cc1ccccc1` it was “inactive”. Same read-out and setting: in the case of `O=c1n(Cc2cccc(C(F)(F)F)c2)c2ccccc2c2nc(-c3ccccc3)nn12` it was 25.9 µM (active); in that of `Cc1ccc(NC(=O)Cn2cnc3c(OCc4ccccc4)ncnc32)cc1C`, “inactive”; in that of `CCCCn1c(N)c(N(CC)C(=O)c2ccc(N(C)S(=O)(=O)c3ccc(C)cc3)cc2)c(=O)[nH]c1=O`, “inactive”. Still for that read-out and setting: with `CCOc1ccc(C2CC(=O)c3c([nH]c(C(=O)OCc4ccccc4)c3C)C2)cc1` (stereo unspecified) the figure was 13 µM (active); with `Cc1ccc(-c2cc(C(=O)NN)n[nH]2)o1`, “inactive”. Regarding `CC(C)(C)NC(=O)COc1ccc(CNc2ccc3[nH]c(=O)[nH]c3c2)cc1`, the Potency entry is “inactive”.

`Nc1nc(Br)c2ccccc2c1-c1ccc(F)cc1`: the Potency result is “inactive”. For the molecule `CCC(C)c1ccc(NC(=O)COC(=O)C2CCCC2)cc1` (stereo unspecified), the Potency entry was “inactive”. Still for that read-out and setting: in the case of `Cn1c(=O)c2c(nc(N/N=C/c3cccs3)n2Cc2ccc(Br)cc2)n(C)c1=O` it was 23.1 µM (active); in that of `O=C(CC(n1cncn1)C(Cl)(Cl)Cl)c1ccc([N+](=O)[O-])cc1` (stereo unspecified), 14.6 µM (active). On the same count and under the same terms, in the case of `Cc1ccc(C2CC2C(=O)NN)cc1` (stereo unspecified) it was “inactive”; in that of `Cc1cccc(NC(=O)C2CC(=O)OC23CCCC3)c1` (stereo unspecified), “inactive”; in that of `CC(CC(=O)Nc1ccccc1)n1ccnc1` (stereo unspecified), “inactive”. With `NS(=O)(=O)c1ccc(Nc2nc(-c3ccccc3)cs2)cc1`, the Potency result was “inactive”. For the molecule `Cc1ccc(S(=O)(=O)N2CCCC2CO)cc1` (stereo unspecified), the Potency result was “inactive”. Consider `Cc1cc(NC(=O)CS(=O)(=O)c2cn(C)c3ccccc23)no1`, for which the Potency entry was “inactive”.

Turning to `CC1CCN(c2ccc(S(=O)(=O)Nc3cc(C(=O)O)cc(C(=O)O)c3)cc2[N+](=O)[O-])CC1`, the Potency entry was “inactive”. In the case of `CC(=O)c1cc(-c2ccccc2)n(CC(=O)NC2CCCCC2)c1C`, the Potency entry is “inactive”. Still for that read-out and setting: with `O=C(Nc1ncc2c(n1)CC(c1ccco1)CC2=O)c1ccc(Cl)cc1` (stereo unspecified) the entry was “inactive”. `CC(C)NC(=O)C(=O)N/N=C/c1ccco1`: the Potency result is “inactive”. The same measure, in the same setting: with `COc1ccc(-n2c(Cc3cccn3C)nnc2SCC(=O)Nc2cc(C)cc(C)c2)cc1` the entry was “inactive”.

Regarding `O=C1NC[C@H](CCCCN2C[C@H](Cc3ccc(O)cc3)N(CCc3ccccc3)C(=O)C2=O)N(CCc2ccccc2)C1=O`, the Potency entry was “inactive”. As for `C=CCNC(=O)COC(=O)CNC(=O)c1cc(Cl)cc([N+](=O)[O-])c1`, the Potency entry is “inactive”. As to `COC(=O)[C@@]12C[C@@H](CC(=O)NCCCCc3ccccc3)C(=O)N(CCc3ccc(OC)c(OC)c3)C1=CCC(C)(C)C2`, the Potency is 20.6 µM (active).

Consider `O=C(C1CCCN1S(=O)(=O)c1ccc(Br)cc1)N1CCOCC1` (stereo unspecified), for which the Potency result was “inactive”. Same read-out and setting: in the case of `CC1(C)CC(=O)C(C2=NC(C)(C)Cc3ccccc32)=C(O)C1` it was “inactive”; in that of `COc1ccc(S(=O)(=O)NCCc2c[nH]c3ccccc23)cc1OC`, “inactive”. `O=C(Cn1cc(C(=O)c2cccs2)c2ccccc21)NCc1cccs1`: the Potency entry was “inactive”. For the molecule `C=C1O[C@@](CO)(n2cnc3c(N)ncnc32)[C@H](O)[C@@H]1O`, the activity change, negative = growth inhibition was -21.3% [at 92.5 µM].

For the molecule `O=C(Nc1nncs1)c1ccccc1NS(=O)(=O)c1cccs1`, the Potency result is “inactive”.

Consider `COC(=O)c1ccc(CNC(=O)C2CCC(=O)N(Cc3ccccn3)C2)cc1` (stereo unspecified), for which the Potency result was “inactive”. In the case of `Cc1cccc(N2CCN(c3ccc(C(N)=O)cc3[N+](=O)[O-])CC2)c1C`, the Potency result was “inactive”. Take `CNc1cncc(-c2cccc(C(=O)N3CCOCC3)c2)n1`: the Potency entry is “inactive”.

Take `CC(C)Oc1ccc(C(=O)Nc2cc(=O)n(C)c(=O)n2C)cc1`: the Potency result was “inactive”. For the molecule `CCc1cccc(C)c1NS(=O)(=O)c1cc(Br)cnc1N`, the Potency was 18.4 µM (active). Still for that read-out and setting: in the case of `CCOC(=O)c1sc(=NC(=O)c2ccc(Br)cc2)n(C)c1C` it was “inactive”.

Turning to `NC(=O)C1CCCN(CC(=O)N2CCN(c3ccccc3)CC2)C1` (stereo unspecified), the Potency result was “inactive”. On the same count and under the same terms, in the case of `O=C(Oc1ccc(Br)cc1)c1cccnc1` it was “inactive”; in that of `CCC(C)(C)NC(=O)C(c1ccc(O)cc1)N(Cc1ccco1)C(=O)CCC(=O)Nc1ccccn1` (stereo unspecified), “inactive”; in that of `Cc1cccc(-n2c(Cc3cc(=O)[nH]c(=O)[nH]3)nnc2SCC(=O)Nc2cccc(C(F)(F)F)c2)c1`, “inactive”. As to `OCC[C@H]1C[C@@H](O)[C@H](O)[C@@]2(OCCc3ccccc32)O1`, the Potency result was “inactive”. Same read-out and setting: with `C/C(=N\NC(=O)CCn1nc(C)cc1C)C(C)(C)C` the entry was “inactive”; with `CC1CCN(c2ccc3c(c2)S(=O)(=O)c2cc(C(=O)O)ccc2C3=O)CC1`, “inactive”. As to `CN1CCN(S(=O)(=O)c2ccc(NC(=O)c3ccco3)cc2)CC1`, the Potency result was “inactive”.

`CC(C)(C)c1ccc(C(=O)C[N+]2(C)CCCc3ccccc32)cc1` (stereo unspecified): the Potency was 1.58 µM (active). Still for that read-out and setting: with `O=S(=O)(NCc1ccccn1)c1ccc(Br)s1` the entry was “inactive”.

With `CC(C)Nc1nc(N(c2ccccc2)c2ccccc2)nc(-n2ccnc2)n1`, the Potency result was “inactive”.
